Results on 9 compounds are retold here after PubChem BioAssay (NCI).

Test in all cases: NCI-60 one-dose screen, 48 h (100 = growth as untreated, 0 = no growth, -100 = all killed)
What all share (settings): 10 µM

Test [1] concerns HOP-92 NSCLC.
Test [2] has as its system 786-0 renal.
Test [3] has as its system MALME-3M melanoma.
The subject of test [4] is EKVX NSCLC.
For test [5], the system named is SN12C renal.
For test [6], the system named is TK-10 renal.
Test [7] relates to A498 renal.
For test [8], the system named is CCRF-CEM leukemia.
Test [9] has as its system RPMI-8226 leukemia.
Test [10] deals with OVCAR-8 ovarian.
In test [11] the test system is OVCAR-5 ovarian.
In test [12] the test system is OVCAR-4 ovarian.
Test [13] deals with SK-OV-3 ovarian.
For test [14], the system named is IGROV1 ovarian.
In test [15] the test system is NCI/ADR-RES ovarian.
The test system of test [16] is T-47D breast.
Test [17] has as its system MDA-MB-435 melanoma.
Test [18] relates to MCF7 breast.
In test [19] the test system is HCT-116 colon.
In test [20] the test system is RXF 393 renal.

Compounds without any hit were thinned out: in the full panel of roughly 83,000, 20% have a hit.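 96-well plates, one dose, 48 hours. Percent growth reported; active if below 10.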 A number with no mark means an inactive call. Active and inactive are the calls of the source.

Take `CCOP(=O)(CC(F)(F)C(F)(F)F)OCC`: the growth in [1] was -7.91% (active); in test [2], 15.2%; in test [3], -70.4% (active); in test [4] it was 89.5%; in test [5], 62.1%; in test [6] it was 17%. The growth in test [7] is 126%; in test [8], 8.28% (active); in test [9], 7.92% (active); in [10], -80.2% (active); in [11] it was 50.7%; in test [12] it was -14.9% (active). Moreover, the growth is 111% in test [13]; 60.2% in test [14]; 14% in test [15]; 17.3% in test [16]; 18.4% in test [17]; 9.98% (active) in test [18]. Also, in test [19], the growth is -70.7% (active).
As for `CC(=O)Oc1ccccc1C(=O)NC([Se])=NC1CCCCC1`, the growth in test [1] was 32%; in test [2], -11.9% (active); in [3] it was -6.63% (active); in test [20], -68.3% (active); in test [4], -59% (active); in [5], -42.7% (active). Moreover, the growth in test [6] was -52.9% (active); in test [7], 16.3%; in test [8], 28.5%; in test [9] it was 27.9%; in [10], -56.4% (active); in test [11] it was -30.3% (active). Further, the growth in test [12] was -13.3% (active); in test [13], -41.7% (active); in test [14], -46% (active); in test [15], -16.4% (active); in test [16], -9.49% (active); in test [17], 8.85% (active). Besides, the growth was 1.18% (active) in [18] and 21% in [19].
With `O=C(/C=C/c1ccc(Cl)cc1Cl)c1nc2ccccc2n1Cc1ccc(F)cc1`, the growth in [1] was 36.6%; in [2], 19.8%; in [3], 69.1%; in [20], 32.4%; in [4] it was 35.6%; in [5], 60.4%. The growth in test [6] is 93.6%; in [7] it was 94.8%; in test [8], -10.2% (active); in [9] it was -31.1% (active); in [10], 56%; in test [11], 67.3%. Besides, the growth in test [12] was 63.2%; in [13] it was 103%; in test [14] it was 47%; in test [15], 42.2%; in [16] it was 27.2%; in [17], 43.9%. Also, the growth is 5.98% (active) in [18] and 7.22% (active) in test [19].
`C=CC[Se]C(=O)c1cncc(C(=O)[Se]CC=C)c1`: the growth was -18% (active) in test [1]; -97.3% (active) in test [2]; -67% (active) in test [3]; -91.9% (active) in [20]; -97.9% (active) in [4]; -95.6% (active) in [5]. The growth in test [6] is -20.3% (active); in test [7], 29.9%; in [8], -39.9% (active); in test [9], -42.2% (active); in test [10] it was -87.3% (active); in test [11] it was -86.6% (active). Besides, the growth in test [12] is -62.8% (active); in test [13], -92.2% (active); in test [14] it was -92% (active); in test [15] it was -70.2% (active); in test [16], -42.2% (active); in test [17], -62.9% (active). Also, the results for the growth in [18] and in [19] were -42.7% (active) and -86.4% (active), respectively.
On to `CN(C)CCc1cn(C2CCC2)c2cccc(O)c12`, for which the growth is 50% in test [2]; 46.5% in test [3]; 53.2% in test [20]; 94.9% in test [4]; 68% in test [5]; 103% in test [6]. Besides, the growth is 95% in test [7]; 56.6% in test [8]; 24.4% in [9]; 96.6% in test [10]; 79.8% in [11]; 86.6% in test [12]. For the same compound, the growth in test [13] was 92.9%; in test [14], 84.2%; in test [15], 74.3%; in test [16], 69.9%; in test [17], 45.9%; in test [18] it was 22.4%. In [19], the growth was 31.6%.
Turning to `O=C(/C=C/c1ccccc1Cl)c1nc2ccccc2n1Cc1ccc(F)cc1`, the growth in test [1] was -65.4% (active); in test [2] it was -95.3% (active); in test [3], -80% (active); in test [20] it was -97.8% (active); in test [4] it was -91.6% (active); in test [5] it was -89.4% (active). In addition, the growth is -44.2% (active) in test [6]; 62.5% in test [7]; -25.4% (active) in [8]; -29.7% (active) in test [9]; -66.1% (active) in test [10]; -66.3% (active) in [11]. In addition, the growth in test [12] was 4.42% (active); in [13] it was 8.31% (active); in test [14], -78.1% (active); in test [15], -56% (active); in test [16], -66.9% (active); in test [17], -46.7% (active). Besides, the growth in [18] is -59.3% (active); in test [19] it was -96.3% (active).
For `O=C(NCCCCC(c1ccc(F)cc1)c1ccc(F)cc1)Nc1ccc([N+](=O)[O-])c(C(F)(F)F)c1`, the growth in test [1] is -36.2% (active); in test [2], -15% (active); in test [3], -25.8% (active); in test [20], -41.3% (active); in [4] it was 4.51% (active); in test [5], 7.2% (active). Also, the growth in test [6] is 10%; in test [7], -9.75% (active); in test [8] it was -38.8% (active); in [9], -39.3% (active); in test [10], 5.42% (active); in test [11], 11.8%. In addition, the growth in [12] was 11.5%; in test [13] it was -33% (active); in test [14], 15.4%; in test [15] it was -4.02% (active); in [16], -10.4% (active); in test [17], -21.3% (active). Further, the growth in test [18] was 1.44% (active); in test [19] it was -58.2% (active).
Take `O=C(NC([Se])=NC1CCCCC1)c1ccc2c(c1)OCO2`: the growth is 118% in test [1]; 44.1% in test [2]; 57.3% in test [3]; 65.9% in test [20]; 56.8% in test [4]; 51.9% in test [5]. Also, the growth is 55.5% in test [6]; 31.3% in test [7]; 35.3% in [8]; 63% in [9]; 37.7% in test [10]; 72% in [11]. For the same compound, the growth was 70.5% in [12]; 8.53% (active) in [13]; 43.6% in test [14]; 34.4% in test [15]; -0.387% (active) in [16]; 86.4% in test [17]. For the same compound, the growth is 81.6% in test [18] and 24.7% in test [19].
Consider `CC(=C\C(=O)Oc1ccc2c3c1OC1C(O)CCC4(O)C(C2)N(CC2CCC2)CCC314)/C=C1\CCCc2ccccc21` (configuration not stated), for which the growth in [1] is 34.2%; in test [2] it was 45.1%; in [3], 34.6%; in [20], 37.7%; in [4], 49.7%; in [5] it was 60.9%. Also, the growth in [6] was 65.2%; in test [7], 125%; in test [9], 30.1%; in test [10], 76.9%; in test [11] it was 72.1%; in [12], 55.6%. Also, the growth in test [13] is 80.9%; in test [14] it was 67.1%; in test [15], 63.8%; in test [16], 24.4%; in [17], 61.8%; in test [18] it was 35.3%. Further, the growth in test [19] is 28.6%.
